High-throughput results as filed in PubChem BioAssay.
Most compounds without a hit are left out; they make up all but 9% or so of the library.
LMNA splice mod = modulators of lamin A splicing. HeLa LMNA splicing GFP/RFP minigene ratio, 48 h. Potency, µM (doses to about 46.1 µM), for the others: at the highest dose ratio change, negative = inhibition, most hits filed as inhibitors. 200,000 compounds, 0.01% hits; active means well fitted inhibition curve with a large enough effect in the signal ratio, with a control signal flat, not every such curve was filed as active; inconclusive means small, poorly fitted or top-dose-only effect, or effect the other way, or a change in a side signal; the % refers to the signal ratio; further: on the % scale 0 is the no-effect control and ±100 the full control effect
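S3 HeLa stable clones carrying a lamin A-EGFP splicing minigene plus DsRed2 were seeded at 600 cells/well in Opti-MEM with 2% FBS, pin-dosed and incubated 48 h at 37°C. Acumen cytometry (488 nm) gave the GFP/RFP total-intensity ratio.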
HPGD block = blocks human HPGD enzyme activity; P15428; purified HPGD, NADH fluorescence kinetic, PGE2 substrate; Potency, µM, for the others: at the top dose activity change, negative = inhibition, hits mostly inhibitors; 150,000 compounds, 4.3% hits; active means well fitted inhibition curve with a large enough effect, not every such curve was filed as active; inconclusive means small, poorly fitted or top-dose-only effect, or another doubt; inactive means no such curve, though single readings can be large or run the other way; further: on the % scale 0 is the no-effect control and ±100 the full control effect
Target sequence (P15428 whole entry, looked up): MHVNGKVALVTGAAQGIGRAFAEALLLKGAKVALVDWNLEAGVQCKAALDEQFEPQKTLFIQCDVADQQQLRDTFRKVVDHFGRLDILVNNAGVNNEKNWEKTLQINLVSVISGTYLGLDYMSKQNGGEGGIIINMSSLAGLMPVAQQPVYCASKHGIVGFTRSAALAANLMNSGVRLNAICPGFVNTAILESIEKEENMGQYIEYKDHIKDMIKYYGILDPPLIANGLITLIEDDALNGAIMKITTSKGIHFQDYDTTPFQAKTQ
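NADH formation kinetics: reaction with 30 uM PGE2 and 1 mM NAD+ (final), 20 nM enzyme, Tris-HCl pH 8 with Tween 20, after 15 min compound preincubation at room temperature. Fluorescence change, last versus first of five reads.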
ALDH1A1 inh = blocks purified human ALDH1A1 activity; P00352; Purified ALDH1A1, NADH fluorescence, propionaldehyde substrate; Potency, µM (top dose mostly 75.3 µM), inactives show at the highest dose activity, negative = inhibition, most hits filed as inhibitors; 220,000 compounds, 7.3% hits; active means well fitted inhibition curve with a large enough effect, not every such curve was filed as active; inconclusive means small, poorly fitted or top-dose-only effect, or another doubt; inactive means no such curve, though single readings can be large or run the other way;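 further: plate controls were no enzyme wells and a reference inhibitor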
Target sequence (P00352 whole entry, looked up): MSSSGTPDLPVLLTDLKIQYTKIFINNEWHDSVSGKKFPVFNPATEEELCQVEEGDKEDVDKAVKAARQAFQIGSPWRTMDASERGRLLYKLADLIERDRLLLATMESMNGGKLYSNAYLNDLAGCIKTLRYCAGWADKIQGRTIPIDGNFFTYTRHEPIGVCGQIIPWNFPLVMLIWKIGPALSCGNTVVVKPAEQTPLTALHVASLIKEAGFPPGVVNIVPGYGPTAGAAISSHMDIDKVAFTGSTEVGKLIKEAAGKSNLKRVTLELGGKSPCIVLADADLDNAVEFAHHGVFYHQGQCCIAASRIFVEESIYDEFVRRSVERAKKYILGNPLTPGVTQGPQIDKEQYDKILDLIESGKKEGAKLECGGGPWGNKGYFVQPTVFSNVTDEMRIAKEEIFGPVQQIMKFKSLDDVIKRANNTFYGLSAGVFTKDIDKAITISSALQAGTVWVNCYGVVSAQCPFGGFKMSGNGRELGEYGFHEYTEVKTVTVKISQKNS
HTT cytoprotect = cytoprotection in Huntington HTT-Q103 PC12 cell model. PC12 HTT-Q103 induced, cytoprotection, ATP luminescence, 40 h. 230,000 compounds, 0.14% hits. Potency, µM (series often up to 56.4 µM), for inactives: cytoprotection (ATP increase), actives largely listed as activators; further: % of control where 0% means no effect; nearly all actives have a fitted effect of over 45% in size
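Huntington model: PC12 line, ecdysone-inducible HTTQ103 exon1–GFP, tebufenozide 100 nM. Test articles in a dose series. Endpoint luminescence from cellular ATP.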
KinaseGlo FLuc = counter-screen: inhibitors of Kinase-Glo firefly luciferase | Kinase-Glo luciferase, ATP luminescence, 8 min | Potency, µM (highest dose often 38.3 µM), without a hit: at the highest dose activity change, negative = inhibition, actives largely listed as inhibitors | 200,000 compounds, 0.28% hits | Q27757; further: on the % scale 0 is the no-effect control and ±100 the full control effect; nearly all actives have a fitted effect of over 60% in size
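Compound is pinned into ATP-containing buffer (10 uM ATP, imidazole pH 7.2, 7 mM MgCl2). Kinase-Glo luciferase reagent is then added. Light output is recorded following an 8-min room-temperature incubation.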
HttQ103 aggreg = reduces HttQ103-GFP aggregates in PC12 cells; 220,000 compounds, 1.1% hits; AID 1688; Potency, µM (top dose mostly 46.1 µM), for inactives: at the highest dose activity change, negative = inhibition, usual class: inhibitors; PC12 HttQ103-GFP aggregates, Acumen cytometry, 40 h; further: on the % scale 0 is the no-effect control and ±100 the full control effect; nearly all actives have a fitted effect of over 60% in size
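Compounds (qHTS titration) were added to PC12 cells expressing an ecdysone-driven HTT exon 1 Q103–GFP fusion after induction with 100 nM tebufenozide. Aggregate formation was measured as GFP objects in cell lysates.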
Numbers without * were called inactive; ? = inconclusive; . = no result given; ! = not active in a repeat; [ ] = remark or other dose. Unless noted, the call rests on the fitted dose curve; in most records, active means well fitted curve in the direction sought with a large enough effect; inconclusive means small, poorly fitted or top-dose-only effect, or another doubt; inactive means no such curve, though single readings can be large; an effect the other way counts as inactive or inconclusive. Potency means the concentration at half of the fitted maximal effect.

SMILES | LMNA splice mod | HPGD block | ALDH1A1 inh | HTT cytoprotect | KinaseGlo FLuc | HttQ103 aggreg
COc1c(F)c(F)c(C(=O)O)c(Nc2cccc(C)c2)c1F | . | . | -14% | -12% | 2% | -1%
CCN(CC)c1ccc(/C=N/N=C(N)N)c(O)c1 | -18%[46 µM] | . | ? | -73%[10 µM] | -2% | 0.71µM*
CC(=O)c1cccc(NC(=S)NC(=O)c2cccc(C)c2)c1 | ? | 22µM* | ? | . | -3% | 13%
CC(=O)[C@@H]1[C@@H]2C(=O)N(c3ccc(F)c(Cl)c3)C(=O)[C@@H]2C2c3ccccc3C=CN21 (some centres undefined) | -6% | 22µM* | 25µM* | -19%[0.074 µM] | 2% | 6%
O=S(=O)(c1ccc(S(=O)(=O)N2CCN(Cc3ccccc3)CC2)cc1)N1CCOCC1 | 6% | 5% | 14% | 8% | -1% | -8%
CCn1nc(C)cc1C(=O)N1CCCC(C(=O)c2ccc3ccccc3c2)C1 (centres undefined) | . | . | ? | 21%[10 µM] | . | ?
N#C/C(=N\Nc1cccc([N+](=O)[O-])c1)C(=O)c1ccc(Br)cc1 | . | . | 22µM* | . | -3% | 1.8µM*
CC(C)CC(=O)NC(=S)Nc1ccccc1C(F)(F)F | -15% | ? | 18µM* | 34%[10 µM] | 3% | 4%
Nc1ccc(N)c(Cl)c1 | . | ? | 22µM* | -60% | . | .
O=C1CCCC2=C1C(c1ccccc1)NC(=S)N2 (centres undefined) | . | . | ? | -34% | 0% | 3%
O=C(CNS(=O)(=O)c1ccccc1)OCC(=O)c1ccc(OC(=O)c2ccccc2)cc1 | 7%[0.0737 µM] | -3% | -2% | 0% | -2% | -11%
CCOC(=O)N/N=C\C=C\c1ccc2c(c1)OCO2 | -9% | ? | -1% | 0%[10 µM] | -4% | -11%
COc1ccccc1NC(=O)c1ccccc1NS(=O)(=O)N1CCCC1 | 1% | -11% | 4% | -5%[0.074 µM] | 3% | -18%
Cc1ccccc1NC(=S)NCCO | . | . | 3% | -28% | 1% | 3%
FC(F)(F)c1ccc(CSc2nccn2-c2ccccc2)cc1 | 17% | -2% | 12% | -21% | -2% | 1%
O=C(CC(=O)c1ccncc1)c1ccccc1 | . | 3.5µM* | 3.5µM* | 9%[10 µM] | -4%[7.66 µM] | .
Cn1c(=O)c([N+](=O)[O-])c(NCC(O)c2ccccc2)c2ccccc21 (centres undefined) | -2% | 25µM* | ? | . | -2% | -13%
Cn1nc(C(C)(C)C)cc1NC(=O)Nc1ccc(Cl)cc1 | . | . | . | 11%[10 µM] | . | -28%[9.22 µM]
COc1ccc(C(=O)CCN2CCN(c3ccccc3F)CC2)cc1 | . | . | 0.13µM* | -50% | -1% | 31%
Cc1nn(C)cc1CNC(=O)Nc1ccc(Cl)c(Cl)c1 | 1% | 16µM* | -16% | 0% | -4% | -14%
O=C(NC(=S)N1CCN(c2ccccn2)CC1)c1ccco1 | . | . | 11µM* | 3%[10 µM] | 0% | -2%[9.22 µM]
CCCc1[nH]nc2c1C(c1ccncc1)C(C#N)=C(N)O2 (centres undefined) | 12% | -23% | 14µM* | -19% | -2% | -8%
O=C1CNC(=O)/C1=C/c1ccccc1 | -12% | 14µM* | -2% | . | 1% | -2%
CC1CCN(CCc2nc3cc(NS(=O)(=O)c4ccccc4)ccc3n2C)CC1 | ? | -3% | -11% | -6% | -6% | 6%
CCOC(=O)CSc1nc2ccccc2c(=O)[nH]1 | -1% | -17% | 7% | 7%[10 µM] | 1% | 6%
SMILES | LMNA splice mod | HPGD block | ALDH1A1 inh | HTT cytoprotect | KinaseGlo FLuc | HttQ103 aggreg
O=C(CN(c1ccc(F)cc1)S(=O)(=O)c1ccccc1)NCc1ccco1 | 24% | 6% | 2% | -17%[10 µM] | -3% | ?
CCN1C(=O)/C(=C/c2ccc(C)s2)SC1=Nc1ccc(OC)cc1 | ? | -14% | ? | -32% | -3% | -9%
CCOc1ccc(/C=C/C(=O)Nc2ccc(OC)cc2[N+](=O)[O-])cc1 | 10% | -12% | 5% | 18% | -1% | -24%
CSc1nc2nc3c(cc2c(=O)n1-c1ccc(C)cc1)COC(C)(C)C3 | . | . | . | 6%[10 µM] | . | 9%[9.22 µM]
NC(=O)c1sc2nccc(Nc3ccccc3)c2c1N | -8% | ? | ? | 26%[0.074 µM] | 3% | .
COc1ccc(C(=O)NC(=S)Nc2ccccc2N2CCOCC2)cc1Br | ? | -17% | ? | 15%[0.074 µM] | -1% | 2%
O=C1C2=C(Nc3ccccc3SC2c2ccco2)c2ccccc21 (centres undefined) | 10% | -28% | 6.3µM* | 5% | -1% | 15%
Cc1cccc(C2Nc3ccccc3C(=O)N2c2ccccc2)n1 (centres undefined) | -6% | ? | ? | -10% | 5% | 5%
OCCSc1nc(-c2ccccc2)nc2c1CCC2 | -9% | -7% | 9% | 3%[0.074 µM] | -3% | 0%
O=C1COc2ccc(C(=O)COC(=O)C3CCN(S(=O)(=O)c4cccs4)CC3)cc2N1 | -2% | . | -17% | -20%[10 µM] | . | 4%
CCN(CC)CCn1c(=N)n(CCOc2ccccc2)c2ccccc21 | ? | -3% | 2% | -62% | 2% | -22%
CCOc1cc(NC(=S)NCCCN2CCOCC2)c(OCC)cc1NC(=O)c1ccccc1 | . | . | ? | -11% | . | 3%
O=C(O)CCc1ccc(-c2cccs2)o1 | 1% | 22µM* | 1µM* | -6% | 0% | 9%
O=C(COc1ccccc1)NNC(=O)COc1ccc([N+](=O)[O-])cc1 | . | . | 5% | -31% | 1% | -12%
CCN(CC)c1ccc(/C=C2/C(=O)ON=C2C)cc1 | -10% | -19% | 1.5µM* | 7%[10 µM] | -3% | -1%
O=C1CSC(=NC2CCCCC2)N1 | -12% | -8% | 7.9µM* | -10%[10 µM] | 0% | 21%
O=C1c2ccccc2C(=O)N1CSc1nnc(Nc2ccccc2F)s1 | -11% | -19% | 7.1µM* | 0%[10 µM] | 1% | 10%
COc1ccc(/C=C/C(=O)Nc2ccccc2C(=O)O)cc1OC | ? | 14µM*! | -3% | -51% | -1% | -7%
N#Cc1ccc(CN2CC[C@@]3(CCCN(C(=O)c4ccncc4)C3)C2)cc1 | . | -3% | -1% | 7% | -1% | .
CCN(CC)c1ccc(C=Nc2ccccc2)c(O)c1 | -9% | -28% | 3.5µM* | -4%[10 µM] | -7% | -14%
CCN(CC)S(=O)(=O)c1ccc(C(=O)NCc2ccc(C)cc2)cc1 | -2% | 0% | 10µM* | -43% | 1% | 9%
COC(=O)c1ccc(NC(=O)Nc2ccc(F)cc2F)cc1 | ? | . | 5% | -13% | -6% | 4%
